Assay outcomes: PubChem BioAssay, several laboratories
GluA2 TARP mod: modulators of AMPA receptor GluA2-stargazin complexes | calls only at 30 µM | O88602+P19491 | HEK293 GluA2+stargazin, membrane potential dye (FDSS), glutamate EC50; hits were called plate by plate, in both directions | 3.5% of 40,000 active;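 active = any of four per-well response measures lying three or more SD from its plate-wide compound average, in either direction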
GIRK2 act: GIRK2 channel activators by thallium flux; P48051; HEK293 GIRK2/NPY4 cells, thallium flux fluorescence; activation (% efficacy), % for hits at 37.5 µM; 34,000 tested, under 10 active;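 active = primary screen hit, no activity in plain HEK293 cells, and in GIRK2-only cells above 5% efficacy rising with concentration; inactive = the rest, including fluorescent compounds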;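 note: efficacy is normalized control-subtracted fluorescence 15 s after thallium addition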
Calls only; . = inactive; / = not tested or not shown; + = active, no number. The sample as a whole holds a higher share of hits than the screen did.

SMILES	GluA2 TARP mod	GIRK2 act
O=C(c1cccs1)N1CCOC(c2ccccc2)C1 (stereo unspecified)	/	.
CC(C)n1ccc(C(=O)Nc2cccc(-c3nc4ccccc4[nH]3)c2)n1	.	.
CCc1ccccc1NC(=O)CN(c1ccc(C)cc1)S(=O)(=O)c1ccsc1C(=O)OC	+	.
CCOc1nn(CC)cc1-c1nnc(SCC(=O)Nc2cccc(C)c2C)n1C	.	.
CSc1nn(CC(=O)Nc2ccc3c(c2)OCO3)c(N)c1S(C)(=O)=O	.	.
O=C(Nc1cccc(-c2cnc3n2CCC3)c1)c1ccc(Br)o1	+	.
O=C(NCCC(O)c1cccs1)C1(c2ccccc2)CCOCC1 (stereo unspecified)	.	.
O=C(Nc1ccc(SCCN2CCCCC2)nn1)c1ccccc1	.	.
CC(C)(C)N1CC(c2nc3ccccc3n2Cc2ccccc2)CC1=O (stereo unspecified)	+	/
Cc1ccc2nc3c(cc(C(=O)NCCN4CCOCC4)n3C)c(=O)n2c1	.	.
CCCCCNC(=O)CCCOc1ccc(C)cc1C	+	.
COc1ccc2nc(-c3ccc(C)c(NS(=O)(=O)c4ccc(C(C)=O)cc4)c3)cn2n1	+	.
NC(=O)Cc1csc(NC(=O)COc2ccc3c(c2)C(=O)CC3)n1	+	.
C=CCN(CC=C)C(=O)c1cc(-c2ccccc2)nc2ccccc12	+	/
O=C(c1ccc([N+](=O)[O-])cc1)N(Cc1ccncc1)c1nc2c(F)cccc2s1	.	.
O=C1S/C(=C\c2ccc([N+](=O)[O-])cc2)C(=O)N1c1ccc(F)cc1	.	.
Cc1cc(C)n(CC(=O)Nc2ccccc2F)c(=O)c1-c1nc(-c2ccc(Cl)cc2)no1	.	.
Cc1csc(-c2cc3ccc(OC(=O)CCCCl)cc3oc2=O)n1	+	/
Cc1cc(C(=O)Nc2sc3c(c2-c2nc4ccccc4s2)CCN(Cc2ccccc2)C3)on1	+	/
CN1C(=O)C(=C2C=C(c3ccccc3)N(Cc3ccco3)C3=C2CCCC3)C(=O)N(C)C1=O	+	/
COc1ccc(OC)c(S(=O)(=O)Cc2nc(-c3ccc(OC)c(OC)c3)no2)c1	.	.
Cc1ccc(NC(=O)c2ccc(=O)n(Cc3cccc([N+](=O)[O-])c3)c2)cc1C	.	.
CCOc1ccc(-n2nnnc2CN2CCN(C(=O)c3c(C)noc3C)CC2)cc1	.	.
CC(=O)NS(=O)(=O)c1ccc(NC(=O)c2csc(-c3cnccn3)n2)cc1	+	.
CCC(C)NC(=O)Cn1cnc2c(sc3nc(C)cc(C)c32)c1=O (stereo unspecified)	+	.
SMILES	GluA2 TARP mod	GIRK2 act
Cc1cc(F)ccc1S(=O)(=O)NCC1CCN(C2CCCC2)CC1	.	.
CC(C)NC(=O)Cn1cc(-c2nc(-c3cnccn3)no2)ccc1=O	.	.
O=C(c1ccc(Br)o1)N(C(=O)N1CCCCC1)c1ccc(Cl)cc1	+	/
CCn1c(=O)c2c(nc3n(-c4cc(OC)ccc4OC)c(-c4ccccc4)cn23)n(C)c1=O	.	.
O=C(CC1SC(=O)N(CC(=O)c2ccccc2)C1=O)Nc1ccc(Br)cc1 (stereo unspecified)	.	.
CCCCS(=O)(=O)N1CCN(c2ccc(-n3nc(C)c(C)c3C)nn2)CC1	.	.
Cc1cc(N2CCOCC2)nc(N2CCN(C(=O)c3cnccn3)CC2)n1	+	.
CCOc1ccc(C(=O)N2CCN(c3ncnc4c3nnn4-c3cccc(F)c3)CC2)cc1OCC	.	.
CN(C)CCNC(=O)C(=O)NCCC(O)c1ccco1 (stereo unspecified)	.	.
O=C(Nc1ccc([N+](=O)[O-])cc1)C1CCCN(c2ccc(-c3ccccc3)nn2)C1 (stereo unspecified)	.	.
O=C(c1cccs1)N1CCC(c2nnc(-c3ccc(F)cc3)o2)CC1	.	.
CSc1nn(CC(=O)Nc2cccc(C)c2C)c(N)c1S(C)(=O)=O	+	.
Cc1ccc(C)c(Sc2cc(N3CCC(C(=O)NCC4CCCO4)CC3)ncn2)c1 (stereo unspecified)	+	.
CN(C(=O)CSc1ccc(Cl)cc1)C1CCS(=O)(=O)C1 (stereo unspecified)	.	.
CC1CN(CC(O)COc2ccccc2F)CC(C)O1 (stereo unspecified)	.	/
COc1ccc(-c2csc(-c3nnn(-c4cccc(Cl)c4)c3N)n2)cc1OC	.	.
Cc1ccc(CN2C(=O)NC3(CCN(C(=O)Nc4ccc(Cl)cc4)CC3)C2=O)cc1	/	.
Cc1c(Cl)cccc1NC(=O)Cn1c(=O)c(CNc2ccccc2)cc2cc3c(cc21)OCCO3	+	.
Cc1[nH]c(=O)[nH]c(=O)c1CC(=O)Nc1ccc(F)c(C(F)(F)F)c1	.	.
COc1ccc(CCC(=O)N2CCN(c3nccn3-c3cccc(Cl)c3)CC2)cc1	.	.
O=C(Nc1ccc2c(c1)OCO2)N(CCc1ccccc1)Cc1ccccn1	.	.
CCc1nc2ccccc2n1Cc1ccccc1OC	.	.
CCOC(=O)N1CCC(NC(=O)C2CCCN(Cc3nc(-c4cccnc4)no3)C2)CC1 (stereo unspecified)	.	.
O=C(Cn1nc(S(=O)(=O)c2ccccc2)ccc1=O)Nc1ccc(Cl)cc1	+	.
O=C(Nc1ccccc1)Nc1ccc2c(c1)N(C(=O)c1ccccc1)CCC2	/	.
SMILES	GluA2 TARP mod	GIRK2 act
O=C(Cc1cccs1)N1CCN(c2ccccn2)CC1	.	/
Cc1ccc(-n2ncc3c(=O)n(NC(=O)c4cc(Cl)ccc4[N+](=O)[O-])cnc32)cc1	.	.
CCCc1c(C(=O)Nc2cccc(C(=O)OC)c2)nnn1-c1ccccc1	+	.
CCOc1ccc(NC(=O)CSc2nc(=O)n(CCO)c3c2CCCC3)cc1	+	.
COc1cc(-c2nnc(NC(=O)c3ccc(OC(C)C)cc3)o2)cc(OC)c1OC	.	/
COc1ccc(OC)c2sc(NC(=O)c3ccnn3C)nc12	+	/
CCOc1cccc2sc(N(Cc3ccncc3)C(=O)c3ccc(S(=O)(=O)N(C)C)cc3)nc12	/	.
O=C(CCC1=NS(=O)(=O)c2ccccc2N1)Nc1ccc(F)cc1	.	/
CCn1ccc(C(=O)Nc2sc3c(c2-c2nc4ccccc4s2)CCN(C)C3)n1	+	/
COc1cc(C2NC(=O)NC(O)(C(F)(F)F)C2C(C)=O)ccc1OCc1ccccc1 (stereo unspecified)	+	/
Cc1nc2ccccn2c1C(=O)NCC1CCN(S(=O)(=O)C2CC2)CC1	.	.
CCOc1ccc(NC2=C/C(=N/S(=O)(=O)c3ccc(OC)cc3)c3ccccc3C2=O)cc1	.	/
CCn1nccc1C(=O)Nc1ccccc1Oc1ccccc1	.	.
COC(=O)c1sccc1S(=O)(=O)N(CC(=O)Nc1cccc(OC)c1)c1ccc(Cl)cc1	+	.
CN1CCC(CNC(=O)C(=O)Nc2ccc(OC(F)(F)F)cc2)CC1	.	.
CSc1cccc(NC(=O)C(=O)NC2CCCCC2)c1	.	/
COc1ccc(-c2c(C)oc3cc(OCC(=O)NN)ccc3c2=O)cc1OC	.	/
O=C(CSc1nc(=O)n(CCCO)c2c1CCC2)Nc1ccc(F)cc1	.	.
Cc1cc(C(=O)N2CCN(Cc3nnnn3-c3ccc(F)c(F)c3)CC2)no1	.	.
O=C(NCc1nc2ccccc2[nH]1)OCc1ccccc1	.	/
O=C(Nc1cccc(Cl)c1)N1CCC2(CC1)NC(=O)N(Cc1ccccc1)C2=O	+	.
O=C(/C=C/c1ccc2c(c1)OCO2)Nc1ccc2c(c1)CN(C(=O)C1CC1)CC2	.	.
